From PubChem BioAssay (NCATS) come the findings set out here.

Results filed as inconclusive are left out. Calls of active or inactive are those of the source. Unless noted, the call rests on the fitted dose curve; in most records, active means well fitted curve in either direction with a large enough effect (not every such curve was filed as active); inconclusive means small, poorly fitted or top-dose-only effect, or another doubt; inactive means flat fitted curve, though single readings scatter. Some results are limits rather than exact numbers.

A short description of test [1]: AP1 Signaling Pathway (AID 357). Further: on the % scale 0 is the no-effect control and ±100 the full control effect. The settings on record: ME-180 AP-1-bla reporter, EGF-induced, beta-lactamase ratio, 5 h; at 7.69 µM (top of the series) unless noted. Summed up: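 Read-out was the 460nm/530nm emission ratio (excitation 405nm) after CCF4 loading for 2.5 hours at room temperature. Cells carried an AP-1-driven beta-lactamase reporter, were stimulated with EC50 EGF plus compound for 5 hours, and AC50 values came from titrations.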

Test [2] in a line: NFAT Signaling Pathway (AID 444).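 Further: carbachol stimulus at about its EC50 of 1 µM final; on the % scale 0 is the no-effect control and ±100 the full control effect.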 The settings on record: Jurkat NFAT-bla M1, carbachol, beta-lactamase ratio, 5 h; at 7.69 µM (top of the series) unless noted. The method in brief: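 Jurkat cells with NFAT-driven β-lactamase reporter and co-expressed M1 receptor, stimulated with carbachol (final 1 uM, ~EC50), compound titration, 5 h at 37 °C. CCF4 loaded 1 h at RT; 460/530 nm ratio gave %activity and AC50.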

Test [3] in a line: Stat Signaling Pathway (AID 446).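 Further: ME-180 cervical cancer cells given 40 pM IL-6 alongside compound; SIE-controlled beta-lactamase reporter measured as 460/530 nm FRET emission ratio; on the % scale 0 is the no-effect control and ±100 the full control effect.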 The following applies: ME-180 SIE beta-lactamase reporter, IL-6 stimulated, 5 h; at 7.69 µM (top of the series) unless noted. The method in brief: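 ME-180 SIE-bla cells; overnight plating; cpd + IL-6 40 pM, 5 h, 37 C; LiveBLAzer 2.5 h RT; 460/530 nm emission ratio. Normalized to 300 pM IL-6 and 125 nM JAK inhibitor controls.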
In test [4] the target is Glucocorticoid receptor (Homo sapiens) (UniProt P04150). Nature of the test: GR-GFP Redistribution (AID 450;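 active means compounds whose dose series gives a full or clear partial fitted curve of increased nuclear translocation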; further: potency means the concentration at half of the fitted maximal effect). The following applies: U2OS GR-GFP nuclear translocation, laser cytometry, 2 h.
The target is the same in test [5]. Briefly: GR-EFC Redistribution (AID 451; calls by dose curve; further: potency means the concentration at half of the fitted maximal effect). The settings on record: CHO-K1 GR-EFC translocation, beta-gal luminescence, 2 h. The method in brief:
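CHO-K1 cells expressing nuclear EA and GR-ED fragments of b-gal; compounds titrated up to 46 uM final, 2 h at 37 C. GR nuclear translocation read as complemented b-gal luminescence after 1 h RT detection.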

Test [6] deals with Mitogen-activated protein kinase 10 (Mus musculus) (UniProt Q61831). Nature of the test: JNK3 AlphaScreen Assay (AID 530).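 Further: kinase came from lysate of stimulated human HepG2 cells; signal reports phosphorylation of biotinylated GST-cJun 1-79 at Ser73 with 10 µM ATP; on the % scale 0 is the no-effect control and ±100 the full control effect.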 The method in brief: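 qHTS format: compounds tested as titrations against IL-1beta/TNF-alpha-activated HepG2 lysate JNK3 with biotin-GST-cJun substrate and 10 uM ATP at room temperature. Loss of anti-phospho-cJun AlphaScreen signal indicates inhibition.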

Test [7] concerns the target 3',5'-cyclic-AMP phosphodiesterase 4B (Homo sapiens) (UniProt Q07343). Briefly: qHTS Assay for Inhibitors of PDE-IV (AID 607; active means well fitted activation curve with a large enough effect in the main read-out, with a control signal flat, not every such curve was filed as active; further: % of control where 0% means no effect). The method in brief: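 ACTOne HEK293 cells carry a modified cAMP-gated CNG channel and express endogenous PDE4; plated 1000 cells/well, compounds up to 22.9 uM final. Membrane-potential dye fluorescence (ex 535/em 590) was read; parental cells received 10 uM forskolin + 100 uM RO 20-1724.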
A general note: qHTS replaces the single test concentration by a dilution series.

The nature of test [8]: qHTS Assay for Lipid Storage Modulators (AID 1519; calls by dose curve). The settings on record: Drosophila S3 cells, BODIPY lipid droplet/cell ratio, laser cytometry, cells loaded with oleic acid; for activity change, negative = inhibition: at 57.5 µM (top of the series). Summed up:
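Cells seeded at 5,000 per well were treated with compounds over a concentration series and loaded with oleic acid (400 uM, as added). Lipid droplet fluorescence (488 nm excitation, 500-530 nm channel) was read by laser-scanning cytometry and normalized to 20 uM Triacsin C.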

The target of test [9] is Ubiquitin carboxyl-terminal hydrolase 1 (Homo sapiens) (UniProt O94782). Briefly: Inhibitors of USP1/UAF1: Pilot qHTS (AID 504865; active means well fitted inhibition curve with a large enough effect;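 further: rhodamine fluorescence freed from ubiquitin-rhodamine substrate followed over time; top concentration of the series differs between compounds; on the % scale 0 is the no-effect control and ±100 the full control effect; nearly all actives have a fitted effect of over 35% in size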). Summed up: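 Deubiquitinase activity followed as kinetic rhodamine fluorescence release from 150 nM Ub-Rho. 1 nM USP1/UAF1 with compound, after 15 min room-temperature preincubation, in HEPES pH 7.8 buffer containing TCEP, EDTA, BSA and Tween-20.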

Test [10] concerns the target Cytochrome P450 1A2 (Homo sapiens) (UniProt P05177). Briefly: p450-cyp1a2 (AID 410; calls by dose curve; further: potency means the concentration at half of the fitted maximal effect). The method in brief:
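Inhibition was calculated relative to 57 uM furafylline (full inhibition). The reaction used human CYP1A2 at 20nM with Luciferin-ME at its Km, 100uM, driven by an NADPH-regenerating system for 60 min at room temperature.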

Where [11] appears, read: measured here: cell count channel max response.
Where [12] appears, read: measured here: lipid channel max response.

Chain of Ubiquitin carboxyl-terminal hydrolase 1 (Homo sapiens) (O94782 whole entry, looked up): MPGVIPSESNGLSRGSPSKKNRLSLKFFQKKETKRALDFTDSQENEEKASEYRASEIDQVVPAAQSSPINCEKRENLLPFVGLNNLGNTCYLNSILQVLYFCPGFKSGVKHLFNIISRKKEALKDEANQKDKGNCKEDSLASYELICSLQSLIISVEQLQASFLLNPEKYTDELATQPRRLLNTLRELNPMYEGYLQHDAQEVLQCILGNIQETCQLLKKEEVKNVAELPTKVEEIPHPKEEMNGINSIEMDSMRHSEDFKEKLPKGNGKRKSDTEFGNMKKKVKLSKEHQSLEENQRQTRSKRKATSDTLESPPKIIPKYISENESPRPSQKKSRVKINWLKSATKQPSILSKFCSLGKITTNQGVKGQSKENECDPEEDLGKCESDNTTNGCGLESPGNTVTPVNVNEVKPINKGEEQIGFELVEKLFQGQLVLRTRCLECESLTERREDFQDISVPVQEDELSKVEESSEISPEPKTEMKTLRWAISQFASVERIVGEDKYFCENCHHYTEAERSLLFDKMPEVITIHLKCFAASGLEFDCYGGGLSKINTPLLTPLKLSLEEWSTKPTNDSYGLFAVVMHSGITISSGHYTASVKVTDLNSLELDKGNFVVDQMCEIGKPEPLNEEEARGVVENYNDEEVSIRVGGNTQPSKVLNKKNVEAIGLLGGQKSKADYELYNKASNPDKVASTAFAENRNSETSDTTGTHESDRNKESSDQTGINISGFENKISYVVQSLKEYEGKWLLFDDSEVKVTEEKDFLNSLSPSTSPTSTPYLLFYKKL
Chain of 3',5'-cyclic-AMP phosphodiesterase 4B (Homo sapiens) (Q07343 whole entry, looked up): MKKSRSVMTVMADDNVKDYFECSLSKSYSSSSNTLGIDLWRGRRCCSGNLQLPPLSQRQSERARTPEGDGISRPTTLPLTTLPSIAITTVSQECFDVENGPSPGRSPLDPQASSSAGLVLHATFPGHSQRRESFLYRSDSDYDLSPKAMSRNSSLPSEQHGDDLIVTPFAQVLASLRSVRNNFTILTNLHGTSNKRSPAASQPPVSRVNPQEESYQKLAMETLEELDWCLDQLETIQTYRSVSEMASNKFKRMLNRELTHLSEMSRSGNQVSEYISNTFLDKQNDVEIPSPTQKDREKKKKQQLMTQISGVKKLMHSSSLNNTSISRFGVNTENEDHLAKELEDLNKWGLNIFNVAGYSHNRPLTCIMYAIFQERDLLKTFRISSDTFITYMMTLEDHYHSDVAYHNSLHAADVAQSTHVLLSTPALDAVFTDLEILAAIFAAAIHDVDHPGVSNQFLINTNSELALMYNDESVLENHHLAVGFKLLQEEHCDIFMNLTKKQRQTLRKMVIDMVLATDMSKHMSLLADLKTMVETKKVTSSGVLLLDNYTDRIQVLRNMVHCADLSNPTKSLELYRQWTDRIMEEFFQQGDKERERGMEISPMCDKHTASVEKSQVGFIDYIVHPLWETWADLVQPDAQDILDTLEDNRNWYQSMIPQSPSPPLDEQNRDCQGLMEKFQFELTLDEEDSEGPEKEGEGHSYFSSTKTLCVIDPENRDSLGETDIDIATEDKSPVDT
Chain of Glucocorticoid receptor (Homo sapiens) (P04150 whole entry, looked up): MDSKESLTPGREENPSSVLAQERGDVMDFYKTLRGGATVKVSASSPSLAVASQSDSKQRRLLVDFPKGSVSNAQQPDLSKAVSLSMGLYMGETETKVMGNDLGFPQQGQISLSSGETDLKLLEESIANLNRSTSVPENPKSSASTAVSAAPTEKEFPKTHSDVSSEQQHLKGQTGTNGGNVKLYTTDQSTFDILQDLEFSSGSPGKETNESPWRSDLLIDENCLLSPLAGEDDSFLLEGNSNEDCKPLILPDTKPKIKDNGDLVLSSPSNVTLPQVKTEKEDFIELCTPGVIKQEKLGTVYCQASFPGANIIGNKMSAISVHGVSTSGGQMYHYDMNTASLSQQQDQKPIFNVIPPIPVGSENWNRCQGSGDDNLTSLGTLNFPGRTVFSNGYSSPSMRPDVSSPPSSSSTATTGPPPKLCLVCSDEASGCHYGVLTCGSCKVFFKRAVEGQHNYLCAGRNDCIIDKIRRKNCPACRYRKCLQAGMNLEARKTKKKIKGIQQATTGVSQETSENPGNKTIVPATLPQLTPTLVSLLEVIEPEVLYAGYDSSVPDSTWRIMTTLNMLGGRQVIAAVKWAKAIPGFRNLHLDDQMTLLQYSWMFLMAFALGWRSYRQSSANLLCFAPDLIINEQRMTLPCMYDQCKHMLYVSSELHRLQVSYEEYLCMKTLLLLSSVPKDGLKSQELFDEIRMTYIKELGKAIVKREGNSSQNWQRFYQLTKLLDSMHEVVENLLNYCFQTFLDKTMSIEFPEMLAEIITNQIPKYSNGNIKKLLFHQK
Chain of Cytochrome P450 1A2 (Homo sapiens) (P05177 whole entry, looked up): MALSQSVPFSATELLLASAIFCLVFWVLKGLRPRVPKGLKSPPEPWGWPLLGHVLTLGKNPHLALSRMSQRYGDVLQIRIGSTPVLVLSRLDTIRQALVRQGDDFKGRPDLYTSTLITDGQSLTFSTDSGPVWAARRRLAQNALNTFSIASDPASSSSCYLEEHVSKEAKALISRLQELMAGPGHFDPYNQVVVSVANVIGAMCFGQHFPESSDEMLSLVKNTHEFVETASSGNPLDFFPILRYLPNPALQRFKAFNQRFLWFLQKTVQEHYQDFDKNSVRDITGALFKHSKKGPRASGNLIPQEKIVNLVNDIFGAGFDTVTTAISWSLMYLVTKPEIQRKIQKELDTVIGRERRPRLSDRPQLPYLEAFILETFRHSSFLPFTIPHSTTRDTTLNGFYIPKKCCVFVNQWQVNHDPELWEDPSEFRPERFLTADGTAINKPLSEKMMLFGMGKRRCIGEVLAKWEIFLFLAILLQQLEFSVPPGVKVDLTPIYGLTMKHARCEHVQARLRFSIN

As for `Cc1ccccc1-c1cncnc1N1CCNCC1`, the activity change, negative = inhibition in test [1] was -3.42% (inactive); in [2] it was 10.1% (inactive); in test [8], 10.2% (inactive). In addition, the activity, negative = inhibition in test [3] was 1.91% (inactive). In addition, the Potency in test [4] and in test [5] was > 46 µM (inactive) throughout. Also, the Potency entry in [6], in [7] and in test [9] was “inactive” in each case. Also, the max response in test [8] (setting [11]) worked out at 11%; in [8] (setting [12]), 18.8%.

Consider `O=C(c1ccco1)N1CCC2(CC1)CCN(c1ccncc1)CC2`, for which the activity change, negative = inhibition is -14.6% (inactive) in [1] and 3.95% (inactive) in test [8]. Moreover, in test [3], the activity, negative = inhibition was 11.2% (inactive). Also, the Potency in test [5] was > 46 µM (inactive). For the same compound, the Potency entry in test [6] and in test [7] was “inactive” throughout. For the same compound, the figures for the max response in test [8] (setting [11]) and in test [8] (setting [12]) were -3.62% and 0.777%, respectively.

Turning to `COc1ccccc1CNc1ncnc2ccc(-c3ccc(N(C)C)cc3)cc12`, the Potency in test [10] was 0.794 µM (active); in [4] it was > 46 µM (inactive); in test [5], > 46 µM (inactive). Also, in test [3], the activity, negative = inhibition is -7.61% (inactive). In [7], the Potency entry was “inactive”. Also, in test [8], the activity change, negative = inhibition is 3.4% (inactive). In addition, the max response in [8] (setting [11]) is -18%; in [8] (setting [12]), -15%.

`O=C(Nc1ccccc1)N1CCCC2(CCNCC2)C1`: the activity change, negative = inhibition in test [1] is -6.92% (inactive); in test [2], 6.49% (inactive); in [8], 3.78% (inactive). The activity, negative = inhibition in [3] was 4.83% (inactive). The Potency in test [5] is > 46 µM (inactive). Besides, the Potency result in test [6] and in test [7] was “inactive” throughout. Besides, the max response is 18% in [8] (setting [11]) and 25% in test [8] (setting [12]).

With `CN1CCN(c2nc(-c3cccc(NS(C)(=O)=O)c3)nc3ccccc23)CC1`, the values for the activity change, negative = inhibition in test [1], in test [2] and in test [8] were 2.06% (inactive), 7.49% (inactive) and 4.29% (inactive), respectively. Moreover, the activity, negative = inhibition in test [3] was -8.68% (inactive). For the same compound, the Potency in [4] and in test [5] was > 46 µM (inactive) in each case. Also, the Potency entry in [6] and in test [9] was “inactive” in each case. Further, the max response in [8] (setting [11]) stood at 7.68%; in test [8] (setting [12]) it was 8.93%.

As to `COCC(=O)N1CCC2(CCN(Cc3ccncc3)CC2)CC1`, the activity change, negative = inhibition in test [1] is 5.27% (inactive); in test [2], -6.67% (inactive); in test [8], 3.65% (inactive). For the same compound, in test [3], the activity, negative = inhibition is 1.05% (inactive). Moreover, the Potency in [5] was > 46 µM (inactive). The Potency entry in [6] and in test [7] was “inactive” throughout. For the same compound, the values for the max response in [8] (setting [11]) and in test [8] (setting [12]) were 13.5% and 19.1%, respectively.

For `COc1cccc(-c2nc(N3CCNCC3)c3ccccc3n2)c1`, the activity change, negative = inhibition was 21.6% (inactive) in test [1], -0.232% (inactive) in test [2] and 5.82% (inactive) in test [8]. In addition, the activity, negative = inhibition in test [3] was -3.15% (inactive). Moreover, the Potency in test [4] and in test [5] was > 46 µM (inactive) throughout. For the same compound, the Potency result in test [6], in [7] and in test [9] was “inactive” each time. The max response in test [8] (setting [11]) is -17.6%; in test [8] (setting [12]) it was -11.1%.

Consider `COc1ccc(-c2nc3cnc(N4CCNCC4)nc3n(C3CC3)c2=O)cc1`, for which the Potency in test [10] is 6.31 µM (active); in test [4] it was > 9.22 µM (inactive); in [5], > 46 µM (inactive). Further, the Potency result in [6] and in [7] was “inactive” in each case. The activity change, negative = inhibition in test [8] is 0.741% (inactive). For the same compound, the max response in test [8] (setting [11]) came to 4.22%; in test [8] (setting [12]), 6.87%.
